Results reported in PubChem BioAssay AID1159580 (chemical genetic matrix, 2015).
In all, about 5,500 compounds went through this assay and about 2,000 (36%) were called active. Another 18% or so got no clear call; they are omitted. No stated cut-off is given here; in the data, active means normalized growth mostly below about 0.91 (no sharp cut-off); inconclusive means no clear call, values can overlap the other calls; inactive means mostly above about 0.92. The list shows a part of the results.

Experiment: chemical genetic growth profiling, strain panel (AID 1159580);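 further: tested at 20 µM; growth read once vehicle control cultures reached saturation at 30 °C; 1 = growth at the plate median or of vehicle wells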
Settings: growth OD

Measured: normalized growth

CC1(C)C[C@@H]2C(=O)CC[C@H]3O[C@]3(C)CC[C@H]21
inactive: S. cerevisiae deletion strains, locus YJR075W, strain HOC1, stronger effect = lower value 1.01 | S. cerevisiae deletion strains, locus YKL009W, strain mrt4, stronger effect = lower value 0.985 | S. cerevisiae deletion strains, locus YKL068W, stronger effect = lower value 0.997 | S. cerevisiae deletion strains, locus YKL085W, strain MDH1 (second series), stronger effect = lower value 0.996 | S. cerevisiae deletion strains, locus YKL085W, strain MDH1, stronger effect = lower value 0.996 | S. cerevisiae deletion strains, locus YKL160W, strain elf1, stronger effect = lower value 1.01 | S. cerevisiae deletion strains, locus YKL190W, strain CNB1, stronger effect = lower value 1.01 | S. cerevisiae deletion strains, locus YKR001C, strain vps1, stronger effect = lower value 0.994 | S. cerevisiae deletion strains, locus YKR026C, strain gcn3, stronger effect = lower value 1.02 | S. cerevisiae deletion strains, locus YKR091W, strain srl3, stronger effect = lower value 1.01 | S. cerevisiae deletion strains, locus YLL001W, strain dnm1, stronger effect = lower value 0.985 | S. cerevisiae deletion strains, locus YLL026W, stronger effect = lower value 1.01 | S. cerevisiae deletion strains, locus YLL041C, strain sdh2, stronger effect = lower value 1.01 | S. cerevisiae deletion strains, locus YLR027C, strain aat2, stronger effect = lower value 1.03 | S. cerevisiae deletion strains, locus YLR039C, strain RIC1, stronger effect = lower value 1.07 | S. cerevisiae deletion strains, locus YLR058C, strain SHM2, stronger effect = lower value 1.01 | S. cerevisiae deletion strains, locus YLR102C, strain apc9, stronger effect = lower value 0.991 | S. cerevisiae deletion strains, locus YLR113W, strain HOG1, stronger effect = lower value 0.951 | S. cerevisiae deletion strains, locus YLR221C, strain rsa3, stronger effect = lower value 1.04 | S. cerevisiae deletion strains, locus YLR258W, strain gsy2, stronger effect = lower value 0.995 | S. cerevisiae deletion strains, locus YLR262C, strain YPT6 (second series), stronger effect = lower value 1.05 | S. cerevisiae deletion strains, locus YLR262C, strain YPT6, stronger effect = lower value 1.06 | S. cerevisiae deletion strains, locus YLR268W, strain sec22, stronger effect = lower value 0.992 | S. cerevisiae deletion strains, locus YLR320W, strain mms22, stronger effect = lower value 1.04 | S. cerevisiae deletion strains, locus YLR330W, strain CHS5, stronger effect = lower value 1.01 | S. cerevisiae deletion strains, locus YLR342W, strain FKS1 (second series), stronger effect = lower value 0.987 | S. cerevisiae deletion strains, locus YLR342W, strain FKS1, stronger effect = lower value 1.01 | S. cerevisiae deletion strains, locus YLR357W, strain rsc2, stronger effect = lower value 1 | S. cerevisiae deletion strains, locus YLR370C, strain arc18, stronger effect = lower value 1.01 | S. cerevisiae deletion strains, locus YLR371W, strain rom2, stronger effect = lower value 0.998 | S. cerevisiae deletion strains, locus YLR384C, strain iki3, stronger effect = lower value 1.03 | S. cerevisiae deletion strains, locus YLR418C, strain cdc73, stronger effect = lower value 1.01 | S. cerevisiae deletion strains, locus YML016C, strain PPZ1, stronger effect = lower value 1 | S. cerevisiae deletion strains, locus YML032C, strain rad52, stronger effect = lower value 0.983 | S. cerevisiae deletion strains, locus YML120C, strain ndi1, stronger effect = lower value 0.999 | S. cerevisiae deletion strains, locus YML124C, strain tub3, stronger effect = lower value 0.995 | S. cerevisiae deletion strains, locus YMR058W, strain fet3, stronger effect = lower value 1.03 | S. cerevisiae deletion strains, locus YMR078C, strain ctf18, stronger effect = lower value 0.989 | S. cerevisiae deletion strains, locus YMR125W, strain sto1, stronger effect = lower value 1.01 | S. cerevisiae deletion strains, locus YMR129W, stronger effect = lower value 1.01 | S. cerevisiae deletion strains, locus YMR205C, strain PFK2, stronger effect = lower value 1 | S. cerevisiae deletion strains, locus YMR223W, strain ubp8, stronger effect = lower value 0.991 | S. cerevisiae deletion strains, locus YMR231W, strain pep5, stronger effect = lower value 1.02 | S. cerevisiae deletion strains, locus YMR263W, strain SAP30, stronger effect = lower value 1.02 | S. cerevisiae deletion strains, locus YMR307W, strain GAS1, stronger effect = lower value 1.01 | S. cerevisiae deletion strains, locus YNL067W, strain RPL9B, stronger effect = lower value 1.01 | S. cerevisiae deletion strains, locus YNL071W, strain lat1, stronger effect = lower value 1.01 | S. cerevisiae deletion strains, locus YNL128W, strain TEP1, stronger effect = lower value 1.02 | S. cerevisiae deletion strains, locus YNL153C, strain GIM3, stronger effect = lower value 1.02 | S. cerevisiae deletion strains, locus YNL183C, strain NPR1, stronger effect = lower value 0.905 | S. cerevisiae deletion strains, locus YNL209W, strain ssb2, stronger effect = lower value 1.01 | S. cerevisiae deletion strains, locus YNL233W, strain BNI4, stronger effect = lower value 1.02 | S. cerevisiae deletion strains, locus YNL248C, strain rpa49, stronger effect = lower value 1.04 | S. cerevisiae deletion strains, locus YNL250W, strain rad50, stronger effect = lower value 0.998 | S. cerevisiae deletion strains, locus YNL271C, strain bni1, stronger effect = lower value 0.997 | S. cerevisiae deletion strains, locus YNL298W, strain CLA4, stronger effect = lower value 0.996 | S. cerevisiae deletion strains, locus YNL307C, strain MCK1, stronger effect = lower value 0.99 | S. cerevisiae deletion strains, locus YNL322C, strain KRE1 (second series), stronger effect = lower value 1 | S. cerevisiae deletion strains, locus YNL322C, strain KRE1, stronger effect = lower value 1.01 | S. cerevisiae deletion strains, locus YNR049C, strain mso1, stronger effect = lower value 1.02 | S. cerevisiae deletion strains, locus YNR052C, strain pop2, stronger effect = lower value 0.999 | S. cerevisiae deletion strains, locus YOL006C, strain TOP1, stronger effect = lower value 1.07 | S. cerevisiae deletion strains, locus YOL012C, strain htz1 1.57 | S. cerevisiae deletion strains, locus YOL147C, strain pex11, stronger effect = lower value 0.997 | S. cerevisiae deletion strains, locus YOR001W, strain rrp6, stronger effect = lower value 1.02 | S. cerevisiae deletion strains, locus YOR061W, strain CKA2, stronger effect = lower value 1.01 | S. cerevisiae deletion strains, locus YOR069W, strain VPS5, stronger effect = lower value 1 | S. cerevisiae deletion strains, locus YOR070C, strain gyp1, stronger effect = lower value 1.02 | S. cerevisiae deletion strains, locus YOR080W, strain dia2, stronger effect = lower value 1.03 | S. cerevisiae deletion strains, locus YOR083W, strain WHI5, stronger effect = lower value 1.01 | S. cerevisiae deletion strains, locus YOR106W, strain vam3, stronger effect = lower value 0.995 | S. cerevisiae deletion strains, locus YOR136W, strain idh2, stronger effect = lower value 0.996 | S. cerevisiae deletion strains, locus YOR144C, strain elg1, stronger effect = lower value 0.995 | S. cerevisiae deletion strains, locus YOR184W, strain ser1, stronger effect = lower value 0.962 | S. cerevisiae deletion strains, locus YOR231W, strain MKK1, stronger effect = lower value 0.947 | S. cerevisiae deletion strains, locus YOR265W, strain rbl2, stronger effect = lower value 1.03 | S. cerevisiae deletion strains, locus YOR270C, strain vph1, stronger effect = lower value 1.07 | S. cerevisiae deletion strains, locus YOR290C, strain snf2, stronger effect = lower value 0.995 | S. cerevisiae deletion strains, locus YOR316C, strain cot1, stronger effect = lower value 0.992 | S. cerevisiae deletion strains, locus YPL051W, strain arl3, stronger effect = lower value 1 | S. cerevisiae deletion strains, locus YPL055C, strain LGE1, stronger effect = lower value 1.04 | S. cerevisiae deletion strains, locus YPL078C, strain atp4, stronger effect = lower value 0.992 | S. cerevisiae deletion strains, locus YPL106C, strain sse1, stronger effect = lower value 0.984 | S. cerevisiae deletion strains, locus YPL240C, strain hsp82, stronger effect = lower value 1.02 | S. cerevisiae deletion strains, locus YPL241C, strain CIN2, stronger effect = lower value 1.01 | S. cerevisiae deletion strains, locus YPL256C, strain CLN2, stronger effect = lower value 0.983 | S. cerevisiae deletion strains, locus YPR119W, strain clb2, stronger effect = lower value 0.992 | S. cerevisiae deletion strains, locus YPR141C, strain kar3, stronger effect = lower value 0.991 | S. cerevisiae deletion strains, locus YPR163C, strain tif3, stronger effect = lower value 0.998 | S. cerevisiae deletion strains, locus YPR167C, strain met16, stronger effect = lower value 0.995 | S. cerevisiae deletion strains, strain wtn01, stronger effect = lower value 0.989 | S. cerevisiae strains, strain wild type, stronger effect = lower value 1.01
